The source made the active and inactive calls. How the source made its calls: active means hit-call score of the fitted dose curve at least 0.9, where 1 is the maximum; inactive means score below 0.9.
Tests used:
Conditions in all cases: mRNA level, 48 h; actives raise or lower the signal
[1] = read-out: Interleukin 6 (IL6), IL6 (gene 3569); test: LTEA_HepaRG_IL6: Life Technologies and Expression Analysis (LTEA) Assay for Interleukin 6 (IL6) using HepaRG (AID 2283509)
Procedure, shortened: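 HepaRG cells exposed in duplicate for 48 h to eight half-log concentrations, top 100 uM, in 0.5% DMSO serum-free induction medium. mRNA measured by qRT-PCR, normalized to ACTB, GAPDH and POLR2A. Bidirectional fit versus DMSO.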

[2] = read-out: Interleukin 6 Receptor (IL6R), IL6R (gene 3570); test: LTEA_HepaRG_IL6R: Life Technologies and Expression Analysis (LTEA) Assay for Interleukin 6 Receptor (IL6R) using HepaRG (AID 2283510);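 on AC50: TaqMan qRT-PCR signal normalized to ACTB GAPDH and POLR2A housekeeping genes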
Procedure, shortened: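 Differentiated HepaRG cells, plated 48 h, then exposed in duplicate for 48 h in serum-free induction medium to 8 half-log concentrations (top 100 uM, 0.5% DMSO). IL6R mRNA measured by TaqMan qRT-PCR, normalized to ACTB/GAPDH/POLR2A; bidirectional fit vs DMSO.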

[3] = read-out: Potassium channel subfamily K member 1 (KCNK1), KCNK1 (gene 3775); test: LTEA_HepaRG_KCNK1: Life Technologies and Expression Analysis (LTEA) Assay for Potassium channel subfamily K member 1 (KCNK1) using HepaRG (AID 2283511)
Procedure, shortened: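 Differentiated HepaRG cells, 48 h exposure in serum-free induction medium with 0.5% DMSO; 8 concentrations, half-log from 100 uM, duplicate. KCNK1 mRNA by qRT-PCR, normalized to ACTB, GAPDH, POLR2A; bidirectional fit vs DMSO.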

[4] = read-out: Keratin 19 (KRT19), KRT19 (gene 3880); test: LTEA_HepaRG_KRT19: Life Technologies and Expression Analysis (LTEA) Assay for Keratin 19 (KRT19) using HepaRG (AID 2283512)
Procedure, shortened: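 KRT19 transcript levels, measured by Fluidigm qRT-PCR against three housekeeping genes, are fitted for gain or loss of signal relative to DMSO. Human HepaRG cells receive test chemicals (top 100 uM, half-log steps, 0.5% DMSO) for 48 hours.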

[5] = read-out: JUN Transcription Factor, JUN (gene 3725); test: LTEA_HepaRG_JUN: Life Technologies and Expression Analysis (LTEA) Assay for JUN Transcription Factor using HepaRG (AID 2283513)
Procedure, shortened: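 HepaRG cells, 48 h post-plating, exposed 48 h in serum-free induction medium to 8-point half-log series (top 100 uM, 0.5% DMSO), duplicate; mRNA by qRT-PCR (TaqMan, Fluidigm), normalized to ACTB/GAPDH/POLR2A; bidirectional fit vs DMSO.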

[6] = read-out: Lipase C (LIPC), LIPC (gene 3990); test: LTEA_HepaRG_LIPC: Life Technologies and Expression Analysis (LTEA) Assay for Lipase C (LIPC) using HepaRG (AID 2283514)
Procedure, shortened: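 HepaRG cells, 48 h after plating, treated in duplicate for 48 h in serum-free induction medium over 8 half-log concentrations from 100 uM, 0.5% DMSO. LIPC mRNA by TaqMan qRT-PCR normalized to ACTB/GAPDH/POLR2A; bidirectional fit versus DMSO.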

[7] = read-out: Lipoprotein lipase (LPL), LPL (gene 4023); test: LTEA_HepaRG_LPL: Life Technologies and Expression Analysis (LTEA) Assay for Lipoprotein lipase (LPL) using HepaRG (AID 2283515)
Procedure, shortened: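 Differentiated HepaRG cells, plated 48 h, then exposed 48 h in serum-free induction medium to 8 concentrations (top 100 uM, half-log steps) in 0.5% DMSO, duplicate. LPL mRNA measured by qRT-PCR, normalized to ACTB, GAPDH and POLR2A.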

[8] = read-out: MicroRNA 122 (MIR122), gene 406906; test: LTEA_HepaRG_MIR122: Life Technologies and Expression Analysis (LTEA) Assay for MicroRNA 122 (MIR122) using HepaRG (AID 2283516); further: the transcript read is the microRNA miR-122
Procedure, shortened: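 Differentiated human HepaRG cells in serum-free induction medium exposed 48 h to 8 half-log concentrations from 100 uM in 0.5% DMSO, duplicate. MIR122 quantified by Fluidigm TaqMan qRT-PCR, normalised to ACTB, GAPDH, POLR2A; fold change fitted bidirectionally versus DMSO.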

[9] = read-out: matrix metalloproteinase-10 (MMP10), MMP10 (gene 4319); test: LTEA_HepaRG_MMP10: Life Technologies and Expression Analysis (LTEA) Assay for matrix metalloproteinase-10 (MMP10) using HepaRG (AID 2283517)
Procedure, shortened: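 Differentiated HepaRG cells in serum-free induction medium exposed 48 h in duplicate to 8-point half-log series up to 100 uM in 0.5% DMSO. mRNA quantified by qRT-PCR, normalised to ACTB, GAPDH, POLR2A; bidirectional fit versus DMSO.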

[10] = read-out: MYC, MYC (gene 4609); test: LTEA_HepaRG_MYC: Life Technologies and Expression Analysis (LTEA) Assay for MYC using HepaRG (AID 2283518)
Procedure, shortened: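 HepaRG, ~100,000 cells/well, collagen I; 48 h plating; serum-free induction medium; 48 h dosing, duplicate, 100 uM top, half-log, 0.5% DMSO; total RNA → qRT-PCR MYC; gain/loss fit vs DMSO.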

[11] = read-out: matrix metalloproteinase-3 (MMP3), MMP3 (gene 4314); test: LTEA_HepaRG_MMP3: Life Technologies and Expression Analysis (LTEA) Assay for matrix metalloproteinase-3 (MMP3) using HepaRG (AID 2283519)
Procedure, shortened: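 HepaRG cells (~100,000/well) in serum-free induction medium were dosed in duplicate for 48 h with an 8-point half-log series from 100 uM, 0.5% DMSO. MMP3 mRNA was quantified by Fluidigm TaqMan qRT-PCR, normalized to three housekeeping genes.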

[12] = read-out: Paternally Expressed 10 (PEG10), PEG10 (gene 23089); test: LTEA_HepaRG_PEG10: Life Technologies and Expression Analysis (LTEA) Assay for Paternally Expressed 10 (PEG10) using HepaRG (AID 2283520)
Procedure, shortened: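 Differentiated HepaRG cells exposed 48 h in serum-free induction medium to eight half-log concentrations topping at 100 uM, 0.5% DMSO, in duplicate. PEG10 mRNA quantified by TaqMan qRT-PCR, normalized to ACTB, GAPDH and POLR2A; bidirectional fit versus DMSO.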

[13] = read-out: Protein phosphatase 2A (PPP2R4), PTPA (gene 5524); test: LTEA_HepaRG_PPP2R4: Life Technologies and Expression Analysis (LTEA) Assay for Protein phosphatase 2A (PPP2R4) using HepaRG (AID 2283522)
Procedure, shortened: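 Differentiated human HepaRG cells in serum-free induction medium were exposed 48 h to 8 concentrations (top 100 µM, half-log steps, duplicate) in 0.5% DMSO. PPP2R4 mRNA was measured by TaqMan qRT-PCR, normalised to ACTB, GAPDH and POLR2A, and fitted bidirectionally versus DMSO.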

[14] = read-out: Phosphatase and tensin (PTEN), PTEN (gene 5728); test: LTEA_HepaRG_PTEN: Life Technologies and Expression Analysis (LTEA) Assay for Phosphatase and tensin (PTEN) using HepaRG (AID 2283523)
Procedure, shortened: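 HepaRG cells, 48 h after plating, exposed in duplicate for 48 h in serum-free induction medium to 8 half-log concentrations up to 100 uM (0.5% DMSO). PTEN mRNA by qRT-PCR, normalized to ACTB, GAPDH, POLR2A; bidirectional fit versus DMSO.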

[15] = read-out: solute carrier (SLC22A1), SLC22A1 (gene 6580); test: LTEA_HepaRG_SLC22A1: Life Technologies and Expression Analysis (LTEA) Assay for solute carrier (SLC22A1) using HepaRG (AID 2283524)
Procedure, shortened: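 Differentiated human HepaRG cells in serum-free induction medium, exposed 48 h in duplicate to 8-point half-log series from 100 µM top in 0.5% DMSO. SLC22A1 mRNA by TaqMan qRT-PCR normalized to ACTB, GAPDH, POLR2A; bidirectional fit versus DMSO.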

[16] = read-out: Pyruvate Dehydrogenase Kinase 4 (PDK4), PDK4 (gene 5166); test: LTEA_HepaRG_PDK4: Life Technologies and Expression Analysis (LTEA) Assay for Pyruvate Dehydrogenase Kinase 4 (PDK4) using HepaRG (AID 2283525)
Procedure, shortened: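 HepaRG cells plated 48 h, then switched to serum-free induction medium and exposed in duplicate for 48 h to 8 half-log concentrations from 100 uM in 0.5% DMSO. PDK4 mRNA measured by qRT-PCR, normalized to ACTB, GAPDH and POLR2A; bidirectional fit versus DMSO.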

[17] = read-out: NAD(P)H dehydrogenase [quinone] 1 (NQO1), NQO1 (gene 1728); test: LTEA_HepaRG_NQO1: Life Technologies and Expression Analysis (LTEA) Assay for NAD(P)H dehydrogenase [quinone] 1 (NQO1) using HepaRG (AID 2283526)
Procedure, shortened: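 Differentiated human HepaRG cells in serum-free induction medium, dosed in duplicate for 48 h at 8 half-log concentrations up to 100 uM in 0.5% DMSO. NQO1 mRNA by qRT-PCR normalized to ACTB, GAPDH, POLR2A; bidirectional fit versus DMSO baseline.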

[18] = read-out: Nuclear factor erythroid 2-related factor 2 (Homo sapiens) (UniProt Q16236); test: LTEA_HepaRG_NFE2L2: Life Technologies and Expression Analysis (LTEA) Assay for Nuclear factor erythroid 2-related factor 2 (NFE2L2) Transcription Factor using HepaRG (AID 2283527)
Procedure, shortened: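 Differentiated human HepaRG cells, serum-free induction medium, exposed 48 h in duplicate to eight half-log concentrations up to 100 uM in 0.5% DMSO. NFE2L2 mRNA by Fluidigm TaqMan qRT-PCR, normalised to ACTB, GAPDH, POLR2A; bidirectional change versus DMSO.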

[19] = read-out: Insulin-like growth factor-binding protein 1 (IGFBP1), IGFBP1 (gene 3484); test: LTEA_HepaRG_IGFBP1: Life Technologies and Expression Analysis (LTEA) Assay for Insulin-like growth factor-binding protein 1 (IGFBP1) using HepaRG (AID 2283508)
Procedure, shortened: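 Thawed HepaRG cells are plated for 48 h, switched to serum-free induction medium, then dosed in duplicate for another 48 h (100 uM top, half-log steps). Lysates in RLT go to qRT-PCR, and gain or loss of signal is fitted relative to vehicle.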

Measured: AC50

Nuclear factor erythroid 2-related factor 2 (Homo sapiens), sequence (Q16236 whole entry, looked up): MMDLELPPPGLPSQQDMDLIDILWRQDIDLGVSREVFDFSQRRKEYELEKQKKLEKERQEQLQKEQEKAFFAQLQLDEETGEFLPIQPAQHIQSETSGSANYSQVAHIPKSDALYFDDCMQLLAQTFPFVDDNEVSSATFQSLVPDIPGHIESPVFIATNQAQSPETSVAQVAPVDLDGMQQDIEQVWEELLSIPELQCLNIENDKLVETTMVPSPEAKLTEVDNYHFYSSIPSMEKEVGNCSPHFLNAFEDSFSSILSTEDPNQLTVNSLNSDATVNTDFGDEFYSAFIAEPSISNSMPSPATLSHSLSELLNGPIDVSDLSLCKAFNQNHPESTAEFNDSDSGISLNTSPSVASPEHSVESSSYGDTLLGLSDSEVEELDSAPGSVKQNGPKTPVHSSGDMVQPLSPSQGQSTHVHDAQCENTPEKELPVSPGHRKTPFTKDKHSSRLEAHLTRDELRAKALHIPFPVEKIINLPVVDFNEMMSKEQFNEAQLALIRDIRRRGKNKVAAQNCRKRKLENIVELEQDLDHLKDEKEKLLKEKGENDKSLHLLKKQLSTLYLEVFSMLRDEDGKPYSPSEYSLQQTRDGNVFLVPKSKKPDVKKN

CCCCCCCCOC(=O)CCCCCCCCC(=O)OCCCCCCCC
inactive: [1] | [2] | [3] | [4] | [5] | [6] | [7] | [8] | [9] | [10] | [11] | [12] | [13] | [14] | [15] | [16] | [17] | [18]

C[C@@H]1C[C@H]2[C@@H]3CCC4=CC(=O)C=C[C@]4(C)[C@@]3(F)[C@@H](O)C[C@]2(C)[C@@]1(O)C(=O)COP(=O)(O)O
inactive: [19] | [1] | [2] | [3] | [4] | [5] | [6] | [7] | [8] | [9] | [10] | [12] | [13] | [14] | [15] | [16] | [17] | [18]

CC1=C(/C=C/C(C)=C/C=C/C(C)=C/C(=O)O)C(C)(C)CCC1
active: [3] 10.2 µM | [10] 22.7 µM | [12] 9 µM | [15] 22.9 µM | [16] 33.8 µM | [17] 11 µM | [18] 20.4 µM
inactive: [19] | [1] | [5] | [6] | [7] | [8] | [9] | [13] | [14]

CCCCCCCCCCCCN1CCCC1=O
inactive: [19] | [1] | [2] | [3] | [4] | [5] | [6] | [7] | [8] | [9] | [10] | [12] | [13] | [14] | [15] | [16] | [17] | [18]

CCC(=C(c1ccc(O)cc1)c1ccc(OCCN(C)C)cc1)c1ccccc1
active: [19] 76.5 µM | [1] 91.8 µM | [2] 93.2 µM | [5] 89.3 µM | [8] 88.8 µM | [9] 72.4 µM | [10] 77.7 µM | [15] 93.4 µM
inactive: [3] | [4] | [6] | [7] | [12] | [13] | [14] | [16] | [17] | [18]

N#C[C@@H]1CC(F)(F)CN1C(=O)CNC1CC2CCC(C1)N2c1ncccn1 (some centres undefined)
inactive: [19] | [1] | [2] | [3] | [4] | [5] | [6] | [7] | [8] | [9] | [10] | [12] | [13] | [14] | [15] | [16] | [17] | [18]

CCc1nn(C2CCCCC2)c2cc(C3(C#N)CCC(C(=O)O)CC3)ccc12 (centres undefined)
inactive: [2] | [5] | [14] | [17]
active: [19] 75.7 µM | [1] 84.9 µM | [3] 13.1 µM | [4] 90.5 µM | [6] 78.9 µM | [7] 37.2 µM | [8] 80.1 µM | [9] 81.6 µM | [10] 50 µM | [12] 12.8 µM | [13] 11.4 µM | [15] 72.6 µM | [16] 33.6 µM | [18] 50 µM
